Shn3 3UTR inh: reduces Shn3 3'UTR luciferase signal in osteoblasts. Clone20 osteoblast Shn3 3'UTR firefly luciferase, 24 h. inhibition, % at 12.5 µM. 0.52% of 360,000 active;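 active = mean inhibition of at least 75% with every replicate also reaching 75%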
Peg3 promoter: inhibitors of Peg3 promoter; HeLa PEG-Prom luciferase reporter, luminescence, overnight; 1.7% of 360,000 active; inhibition, % at 20 µM;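 active = inhibition of at least 50% at 20 µM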
KKLEB tox: counter-screen for CF NF-kB inhibitors: cytotoxicity; KKLEB CF airway cells viability, ATPlite luminescence, overnight; stronger effect = lower value; cells stimulated with P. aeruginosa culture filtrate; activity change (cytotoxicity), % at 5 µM; 0.36% of 360,000 active; AID 602141;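 active = corrected activity change at or below -50% at 5 µM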
HIF-2a block: HIF-2a inhibition; 786-0 RCC cells HIF-2a reporter, luciferase luminescence, overnight; inhibition, % at 18.8 µM; 0.72% of 360,000 active; AID 624352;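 active = inhibition of the luminescence signal of 40% or more relative to plate controls, in a single-dose primary screen at 18.75 µM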
CF NFkB inh: inhibitors of cystic fibrosis induced NF-kB; 0.86% of 360,000 active; inhibition, % at 5 µM; AID 588850; KKLEB NF-kB-GFP reporter, PAF-induced, GFP fluorescence overnight;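 active = at least 50% inhibition at 5 µM, scaled per plate between neutral and stimulator controls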;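 note: PAF is a Pseudomonas aeruginosa culture filtrate used as stimulus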
CF NFkB inh conf: CF NF-kB inhibition confirmation, single concentration; 64% of 1,300 active; KKLEB CF airway cells, PAF-induced NF-kB-GFP fluorescence, overnight; inhibition, % at 5 µM; shares compounds with CF NFkB inh; in the data active = inhibition above about 40%;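 note: stimulus PAF is a Pseudomonas aeruginosa filtrate and not platelet activating factor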
Hits are given with their value; . = inactive; / = not tested or not shown. Most compounds without a hit are left out; they make up all but 2.6% or so of the library.

SMILES | Shn3 3UTR inh | Peg3 promoter | KKLEB tox | HIF-2a block | CF NFkB inh | CF NFkB inh conf
Nc1nccc(SCc2ccc(Cl)cc2Cl)n1 | . | . | . | . | 56.7 | 55.5
Cc1ccc(C)c(NC(=O)NNC(=O)c2cc3ccccc3cc2O)c1 | . | . | . | . | . | /
CCOC(=O)C1=C(CC)Nc2ccccc2N=C1NC(=O)Nc1ccc(Cl)c(Cl)c1 | . | . | . | . | 56 | 101
COc1ccc(S(=O)(=O)N2CCOCC2)cc1NC(=O)CSc1cccc[n+]1[O-] | . | . | . | . | . | /
CCc1cc(-c2[nH]ncc2-c2ccc(OC)cc2)c(O)cc1O | . | 54.8 | . | . | 75.6 | 80.6
Cc1nc([N+](=O)[O-])c(Br)n1CC(=O)c1ccc(Br)cc1 | . | . | . | . | 53 | .
CCC(=O)c1ccc(O)c(CC=C(C)C)c1 | . | . | . | . | 57.4 | 64.4
COc1ccc(C(=O)CCC(=O)N2CCN(c3ccccc3)CC2)cc1 | . | . | . | . | . | /
COc1ccc(C(=O)N[C@H](C(=O)Nc2nc3ccccc3[nH]2)C(C)C)cc1 | . | . | . | . | 54.8 | 77.7
CC1C(c2ccccc2)OCCN1C(=S)Nc1ccc(S(=O)(=O)N2CCCCC2)cc1 (stereo unspecified) | . | . | . | . | 58 | 60
Cc1ccc(C(C(=O)NCc2ccccc2)N(Cc2cccs2)C(=O)c2ccc3c(c2)OCCO3)cc1 (stereo unspecified) | . | 63.1 | . | . | 90.7 | 104.7
COc1ccccc1-n1c(C)cc(SC)c(C(C)=O)c1=S | . | . | . | . | . | /
COc1ncnc2c1oc1nc(CC(C)C)c3c(c12)CCCC3 | . | . | . | . | . | /
CCCCCCc1nc2nc(Cl)c(Cl)nc2[nH]1 | . | . | . | . | 59.8 | .
Cc1ccc(S(=O)(=O)Nc2cccc3ncccc23)s1 | . | 103 | . | 80 | 83 | 109
N#C/C(=C\c1ccccc1Br)C(=O)NC1CC1 | . | . | . | . | . | /
O=C(CN1CCN(CC(=O)Nc2ccccc2Cl)CC1)NCC1(N2CCOCC2)CCCCC1 | . | . | . | . | . | /
NC(=O)c1nsc(C(=O)N(c2ccccc2)C(C(=O)NCc2ccc(F)cc2)c2ccc(O)cc2)c1N (stereo unspecified) | . | 55 | . | . | 52 | 74
CC1CC(C)CN(C(=O)CCNC(=O)Cn2ccc3ccccc3c2=O)C1 (stereo unspecified) | . | . | . | . | . | /
COC(CNC(=O)c1cccnc1)OC | . | . | . | . | . | /
Cc1c(Cl)cccc1NC(=O)COC(=O)c1c2c(nc3ccccc13)CCN(Cc1ccccc1)C2 | . | 60 | . | . | 62 | 76
CC(=O)Oc1ccc(-c2ccc(C(=O)OCC(=O)N(C)CC(=O)Nc3ccccc3Cl)cc2)cc1 | . | . | . | . | 52 | .
Cc1cccc(OCCC(=O)OCC(=O)Nc2c(C)nn(-c3ccccc3)c2C)c1 | . | . | . | . | . | /
COC(=O)c1c(C)n(-c2ccc(OC)cc2)c2ccc(O)cc12 | . | . | . | . | 57.6 | 84.0
CCOC(=O)c1c(C)[nH]c2cc(Br)c(O)cc12 | . | . | . | . | . | /
SMILES | Shn3 3UTR inh | Peg3 promoter | KKLEB tox | HIF-2a block | CF NFkB inh | CF NFkB inh conf
O=C(COC(=O)c1ccc(Cl)cc1)NCC1CCCCC1 | . | . | . | . | . | /
CC(C)c1nc(NCCO)c(C#N)c2c1CCCC2 | . | . | . | . | 71 | 55
O=C(COC(=O)CNC(=O)c1ccc(Cl)cc1)Nc1ccc(Cl)cn1 | . | . | . | . | . | /
O=C(O)c1ccccc1NS(=O)(=O)c1cccc(C(F)(F)F)c1 | . | . | . | . | . | /
COc1ccc(C)c2sc(N(CCN(C)C)C(=O)/C=C/c3cccs3)nc12 | . | 50 | . | . | 56 | .
Cc1cccc(C(=O)NC(=S)NC(C)c2ccccc2)c1 (stereo unspecified) | . | . | . | . | . | /
O=C(CCS(=O)(=O)c1ccccc1)N(CCCN1CCOCC1)c1nc2ccc(F)cc2s1 | . | 94 | . | . | 59 | .
S=c1sc2c(Cl)ncnc2n1-c1ccccc1 | . | 112 | . | 84 | 78 | .
CCOC1=C2CN(S(=O)(=O)c3ccc(C)cc3)[C@@H](c3cccc4ccccc34)C[C@H]2[C@H]2C(=O)N(c3ccccc3)C(=O)[C@H]2C1 | . | . | . | . | . | /
Nc1ccc(C(=O)c2cccs2)cc1[N+](=O)[O-] | . | . | . | . | . | /
CCc1c(C)nc2ccc(Br)cc2c1SCCC#N | . | . | . | . | 73 | 89
O=C(COC(=O)c1ccc2[nH]c3c(c2c1)CCCC3)Nc1ccccc1Cl | . | . | . | . | 56 | 54
COc1cc(CNC2CCCC2)cc(Cl)c1OCc1ccc(F)cc1 | . | . | . | . | . | /
CCCOc1ccc(C(=O)c2ccccc2C(=O)OC2CCOC2=O)cc1OCCC (stereo unspecified) | . | . | . | . | . | /
C/C(=N\Nc1ccc([N+](=O)[O-])cc1)c1ccc(C#N)cc1 | . | . | . | . | . | /
Cc1c(C=O)c(C=O)c(C)n1Cc1ccccc1 | . | . | . | . | 53 | 66
COC(=O)N1C(=O)[C@@](c2ccccc2)(C(C)C)N1C(=O)OC | . | . | . | . | 58.0 | 51.1
CN1CCN(c2ccc([N+](=O)[O-])cc2C(=O)N2CCOCC2)CC1 | . | . | . | . | . | /
O=C1C2C(c3ccccc3)CC=CC2[C@H](c2ccc3ccccc3c2)N1Cc1ccccc1 (stereo partly specified) | . | . | . | . | 55 | 43
Cc1ccc(C)c(COc2coc(CN3CCN(C(=O)c4ccco4)CC3)cc2=O)c1 | . | . | . | . | . | /
CC1CC(C)CN(CC(=O)NCCc2ccc(S(N)(=O)=O)cc2)C1 (stereo unspecified) | . | . | . | . | . | /
O=C(O)CCNc1ccc(NCCC(=O)O)c2c1C(=O)c1ccccc1C2=O | . | . | . | . | . | /
c1ccc(NC2=NCCN2CC2CCCC2)cc1 | . | . | . | . | . | /
COc1ccc2[nH]c3c(c2c1)CC(C)NC3=O (stereo unspecified) | . | . | . | . | 61 | 71
CCCC1/C(=N/O)CC(c2ccccc2)NC1c1ccccc1 (stereo unspecified) | . | 60 | . | . | 75 | 60
O=C(COC(=O)c1ccc([N+](=O)[O-])s1)c1ccc[nH]1 | . | . | . | . | . | /
Cc1nc(N)c(C#N)c(-c2cccnc2)c1-c1ccccc1 | . | . | . | . | 63 | 68

Compound activity deposited in PubChem BioAssay by several laboratories.
